# Assay results as given in the supplement of paper PMC8728848.
# The full list was thinned out, with the strongest signals kept by preference.
# Experiments:
# Experiment in all cases: glycan array binding signal (z-score within array); higher = stronger binding
# Conditions in all cases: glycan notation: IUPAC condensed, linker removed
# [1] = biological target: Fuc(a1-2)Gal(b1-4)GlcNAc(b1-3)[Fuc(a1-3)[Gal(b1-4)]GlcNAc(b1-6)]Gal(b1-4)Glc
# In short: (§1)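 The binding signal is a Z-score computed within each array. Data were drawn from 3228 arrays in the Consortium for Functional Glycomics database, restricted to those with a known protein sequence. Scores were averaged over arrays of the same protein sequence at different concentrations or buffers, and over linkers, and negative values can be taken as non-binding.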
# [2] = biological target: Fuc(a1-2)Gal(b1-4)[Fuc(a1-3)]GlcNAc(b1-3)Gal(b1-4)[Fuc(a1-3)]GlcNAc(b1-3)Gal(b1-4)[Fuc(a1-3)]GlcNAc
# In short: as §1
# [3] = biological target: Fuc(a1-2)[Gal(a1-3)]Gal(b1-3)GlcNAc(b1-6)GalNAc
# In short: as §1
# [4] = biological target: Fuc(a1-2)[GalNAc(a1-3)]Gal(b1-4)[Fuc(a1-3)]GlcNAc
# In short: as §1
# [5] = biological target: Fuc(a1-3)[Gal(b1-4)]GlcNAc(b1-6)GalNAc
# In short: as §1
# [6] = biological target: Fuc(a1-3)[GalNAc(b1-4)]GlcNAc6S
# In short: as §1
# [7] = biological target: Gal(a1-3)Gal(b1-3)GlcNAc(b1-2)Man(a1-3)[Gal(a1-3)Gal(b1-3)GlcNAc(b1-2)Man(a1-6)]Man(b1-4)GlcNAc(b1-4)GlcNAc
# In short: as §1
# [8] = biological target: Gal(a1-4)Gal(b1-4)GlcNAc
# In short: as §1
# [9] = biological target: Gal(b1-3)GalNAc(a1-3)[Fuc(a1-2)]Gal(b1-4)GlcNAc
# In short: as §1
# [10] = biological target: Gal(b1-3)GlcNAc(b1-2)[Gal(b1-3)GlcNAc(b1-6)]Man(a1-6)[Gal(b1-3)GlcNAc(b1-2)Man(a1-3)]Man(b1-4)GlcNAc(b1-4)GlcNAc
# In short: as §1
# [11] = biological target: Gal(b1-3)[Fuc(a1-4)]GlcNAc(b1-3)Gal(b1-4)[Fuc(a1-3)]GlcNAc
# In short: as §1
# [12] = biological target: Gal(b1-4)GlcNAc(b1-2)[Gal(b1-4)GlcNAc(b1-4)]Man(a1-3)[Gal(b1-4)GlcNAc(b1-2)[Gal(b1-4)GlcNAc(b1-6)]Man(a1-6)]Man(b1-4)GlcNAc(b1-4)GlcNAc
# In short: as §1
# [13] = biological target: Gal(b1-4)GlcNAc(b1-3)Gal(b1-3)GalNAc
# In short: as §1
# [14] = biological target: Gal(b1-4)GlcNAc(b1-3)Gal(b1-4)GlcNAc(b1-2)Man(a1-3)[Gal(b1-4)GlcNAc(b1-3)Gal(b1-4)GlcNAc(b1-2)Man(a1-6)]Man(b1-4)GlcNAc(b1-4)GlcNAc
# In short: as §1
# [15] = biological target: Gal(b1-4)GlcNAc(b1-3)Gal(b1-4)GlcNAc(b1-3)Gal(b1-4)GlcNAc(b1-2)Man(a1-3)[Gal(b1-4)GlcNAc(b1-3)Gal(b1-4)GlcNAc(b1-3)Gal(b1-4)GlcNAc(b1-2)Man(a1-6)]Man(b1-4)GlcNAc(b1-4)GlcNAc
# In short: as §1
# [16] = biological target: Gal(b1-4)GlcNAc(b1-3)Gal(b1-4)GlcNAc(b1-3)GalNAc
# In short: as §1
# [17] = biological target: Gal(b1-4)GlcNAc(b1-3)Gal(b1-4)GlcNAc(b1-3)[Gal(b1-4)GlcNAc(b1-3)Gal(b1-4)GlcNAc(b1-6)]GalNAc
# In short: as §1
# [18] = biological target: Gal(b1-4)GlcNAc(b1-3)Gal(b1-4)GlcNAc(b1-6)[Gal(b1-3)]GalNAc
# In short: as §1
# [19] = biological target: Gal3S(b1-4)Glc
# In short: as §1
# [20] = biological target: Gal3S(b1-4)[Fuc(a1-3)]Glc6S
# In short: as §1
# [21] = biological target: GalNAc(b1-4)GlcNAc6S
# In short: as §1
# [22] = biological target: GalNAc3S(b1-4)GlcNAc3S
# In short: as §1
# [23] = biological target: GlcA(b1-6)Gal
# In short: as §1
# [24] = biological target: GlcA3S(b1-3)Gal(b1-4)GlcNAc(b1-3)Gal(b1-4)Glc
# In short: as §1
# [25] = biological target: GlcNAc(b1-3)Gal(b1-4)Glc
# In short: as §1
# [26] = biological target: GlcNAc(b1-3)Gal(b1-4)GlcNAc
# In short: as §1
# [27] = biological target: GlcNAc(b1-3)Gal(b1-4)GlcNAc(b1-2)Man(a1-3)[GlcNAc(b1-3)Gal(b1-4)GlcNAc(b1-2)Man(a1-6)]Man(b1-4)GlcNAc(b1-4)GlcNAc
# In short: as §1
# [28] = biological target: Kdn(a2-3)Gal(b1-4)[Fuc(a1-3)]GlcNAc
# In short: as §1
# [29] = biological target: Man(a1-2)Man(a1-3)Man
# In short: as §1
# [30] = biological target: Man(a1-3)[Man(a1-6)]Man(a1-6)[Man(a1-2)Man(a1-3)]Man(b1-4)GlcNAc(b1-4)GlcNAc
# In short: as §1
# [31] = biological target: Man(a1-3)[Man(a1-6)]Man(a1-6)[Man(a1-3)]Man(b1-4)GlcNAc(b1-4)GlcNAc
# In short: as §1
# [32] = biological target: Neu5Ac(a2-3)Gal(b1-4)GlcNAc(b1-2)[Neu5Ac(a2-3)Gal(b1-4)GlcNAc(b1-6)]Man(a1-6)[Neu5Ac(a2-3)Gal(b1-4)GlcNAc(b1-2)Man(a1-3)][GlcNAc(b1-4)]Man(b1-4)GlcNAc(b1-4)GlcNAc
# In short: as §1
# [33] = biological target: Neu5Ac(a2-3)Gal(b1-4)GlcNAc(b1-3)Gal(b1-4)GlcNAc(b1-2)Man(a1-3)[Neu5Ac(a2-3)Gal(b1-4)GlcNAc(b1-3)Gal(b1-4)GlcNAc(b1-2)Man(a1-6)]Man(b1-4)GlcNAc(b1-4)GlcNAc
# In short: as §1
# [34] = biological target: Neu5Ac(a2-3)Gal(b1-4)GlcNAc(b1-3)Gal(b1-4)GlcNAc(b1-3)Gal(b1-4)GlcNAc(b1-2)Man(a1-3)[Neu5Ac(a2-3)Gal(b1-4)GlcNAc(b1-3)Gal(b1-4)GlcNAc(b1-3)Gal(b1-4)GlcNAc(b1-2)Man(a1-6)]GalNAc
# In short: as §1
# [35] = biological target: Neu5Ac(a2-3)Gal(b1-4)GlcNAc(b1-3)Gal(b1-4)GlcNAc(b1-3)GalNAc
# In short: as §1
# [36] = biological target: Neu5Ac(a2-3)[GalNAc(b1-4)]Gal(b1-4)GlcNAc(b1-3)GalNAc
# In short: as §1
# [37] = biological target: Neu5Ac(a2-6)Gal(b1-4)GlcNAc(b1-3)Gal(b1-4)GlcNAc(b1-3)Gal(b1-4)GlcNAc(b1-2)Man(a1-3)[Neu5Ac(a2-6)Gal(b1-4)GlcNAc(b1-3)Gal(b1-4)GlcNAc(b1-3)Gal(b1-4)GlcNAc(b1-2)Man(a1-6)]GalNAc
# In short: as §1
# [38] = biological target: Neu5Ac(a2-6)Gal(b1-4)GlcNAc(b1-3)Gal(b1-4)GlcNAc(b1-3)[Neu5Ac(a2-6)Gal(b1-4)GlcNAc(b1-3)Gal(b1-4)GlcNAc(b1-6)]GalNAc
# In short: as §1
# [39] = biological target: Neu5Ac(a2-6)Gal(b1-4)GlcNAc(b1-3)Gal(b1-4)[Fuc(a1-3)]GlcNAc(b1-3)Gal(b1-4)[Fuc(a1-3)]GlcNAc
# In short: as §1
# [40] = biological target: Neu5Ac(a2-6)GalNAc
# In short: as §1
binder,measurement,setting,value
"mCC1-Hexahis-Precomplexed (Mus musculus), P31809 (protein) MELASAHLHKGQVPWGGLLLTASLLASWSPATTAEVTIEAVPPQVAEDNNVLLLVHNLPLALGAFAWYKGNTTAIDKEIARFVPNSNMNFTGQAYSGREIIYSNGSLLFQMITMKDMGVYTLDMTDENYRRTQATVRFHVHPILLKPNITSNNSNPVEGDDSVSLTCDSYTDPDNINYLWSRNGESLSEGDRLKLSEGNRTLTLLNVTRNDTGPYVCETRNPVSVNRSDPFSLNIIYGPDTPIISPSDIYLHPGSNLNLSCHAASNPPAQYFWLINEKPHASSQELFIPNITTNNSGTYTCFVNNSVTGLSRTTVKNITVLEPVTQPFLQVTNTTVKELDSVTLTCLSNDIGANIQWLFNSQSLQLTERMTLSQNNSILRIDPIKREDAGEYQCEISNPVSVRRSNSIKLDIIFDPTQGGLSDGHHHHHH",glycan array binding signal (z-score),[1],-0.163
same,glycan array binding signal (z-score),[2],-0.097
same,glycan array binding signal (z-score),[3],-0.18
same,glycan array binding signal (z-score),[4],0.277
same,glycan array binding signal (z-score),[5],-0.024
same,glycan array binding signal (z-score),[6],-0.231
same,glycan array binding signal (z-score),[7],-0.189
same,glycan array binding signal (z-score),[8],-0.227
same,glycan array binding signal (z-score),[9],-0.191
same,glycan array binding signal (z-score),[10],-0.273
same,glycan array binding signal (z-score),[11],-0.217
same,glycan array binding signal (z-score),[12],-0.217
same,glycan array binding signal (z-score),[13],-0.158
same,glycan array binding signal (z-score),[14],3.85
same,glycan array binding signal (z-score),[15],4.96
same,glycan array binding signal (z-score),[16],6.28
same,glycan array binding signal (z-score),[17],4.46
same,glycan array binding signal (z-score),[18],5.01
same,glycan array binding signal (z-score),[19],-0.25
same,glycan array binding signal (z-score),[20],-0.049
same,glycan array binding signal (z-score),[21],-0.282
same,glycan array binding signal (z-score),[22],-0.065
same,glycan array binding signal (z-score),[23],-0.12
same,glycan array binding signal (z-score),[24],-0.235
same,glycan array binding signal (z-score),[25],-0.227
same,glycan array binding signal (z-score),[26],-0.246
same,glycan array binding signal (z-score),[27],-0.184
same,glycan array binding signal (z-score),[28],-0.169
same,glycan array binding signal (z-score),[29],-0.152
same,glycan array binding signal (z-score),[30],4.18
same,glycan array binding signal (z-score),[31],-0.197
same,glycan array binding signal (z-score),[32],-0.045
same,glycan array binding signal (z-score),[33],7.65
same,glycan array binding signal (z-score),[34],7.6
same,glycan array binding signal (z-score),[35],-0.119
same,glycan array binding signal (z-score),[36],3.55
same,glycan array binding signal (z-score),[37],4.99
same,glycan array binding signal (z-score),[38],9.54
same,glycan array binding signal (z-score),[39],-0.116
same,glycan array binding signal (z-score),[40],-0.234
